# Source: PubChem BioAssay AID504462 (Sanford-Burnham Center for Chemical Genomics, 2011)
# Screen size: about 340,000 compounds; about 1,700 (0.5%) were called active. Only a selection was taken, and actives are over-represented in it overall. Unmarked numbers belong to inactive results. Cut-off read from the data, not from the text of the source: active = inhibition above about 40%; inactive = the rest.
# Molecular target: Cysteine protease ATG4B (Homo sapiens) (UniProt Q9Y4P1)
# Experiment: ATG4B protease inhibitors, primary screen, biochemical, fluorescence, uHTS (AID 504462)
# Settings: ATG4B cleavage of LC3-PLA2, NBD-HPC fluorescence, 1 h; at 8.33 µM; active compounds read high
# Chain of Cysteine protease ATG4B (Homo sapiens) (Q9Y4P1 whole entry, looked up): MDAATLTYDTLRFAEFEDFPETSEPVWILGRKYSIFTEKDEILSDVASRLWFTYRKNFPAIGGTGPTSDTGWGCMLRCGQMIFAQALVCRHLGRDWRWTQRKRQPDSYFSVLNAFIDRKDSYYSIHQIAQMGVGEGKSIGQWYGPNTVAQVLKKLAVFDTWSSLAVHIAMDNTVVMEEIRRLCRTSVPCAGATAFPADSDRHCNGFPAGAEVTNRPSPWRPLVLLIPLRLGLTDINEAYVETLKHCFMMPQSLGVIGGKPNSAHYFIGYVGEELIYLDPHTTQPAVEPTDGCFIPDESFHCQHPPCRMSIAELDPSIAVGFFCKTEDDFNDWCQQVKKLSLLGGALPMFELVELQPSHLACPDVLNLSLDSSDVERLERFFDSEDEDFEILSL
row,SMILES,inhibition
1,NS(=O)(=O)c1cc(Cl)c(Cl)c(S(N)(=O)=O)c1,7.96%
2,CSc1ccccc1C(=O)NCc1ccccc1,5.57%
3,Cc1nc(SCC(=O)N2CCc3ccccc3C2)c2c(C)c(C)sc2n1,71.6% (active)
4,Nc1c(Cl)cc(S(N)(=O)=O)cc1S(N)(=O)=O,3.68%
5,CCOn1c(SC(C)C)nc2ccccc2c1=O,7.51%
6,Cc1ccc(Sc2cc(C(=O)c3ccccc3C(=O)O)ccc2[N+](=O)[O-])cc1,-10.7%
7,Cc1ccc(-c2csc(-c3c[nH]c4ccccc34)n2)cc1,4.81%
8,NC(=O)Cc1ccc2c(c1)[nH]c1ccccc12,47.3% (active)
9,Cc1c([N+](=O)[O-])c(N)nn1C,-3.74%
10,CCOc1cccc(/C=N/N2C(=O)CSC2=S)c1O,-2.71%
11,CC(C)CCn1c(=O)c2c(nc3n2CCCN3Cc2ccccc2)n(C)c1=O,3.87%
12,Cn1c2ccccc2c2c(C(=O)N3CCN(c4ccc(F)cc4)CC3)cn(C3CCCC3)c(=O)c21,-29.5%
13,CCOc1ccc(-n2c(SCC(=O)OC)nc3sc4c(c3c2=O)CCN(C)C4)cc1,5.88%
14,Cc1cc(C)nc(SCc2ccccc2C#N)n1,4.39%
15,O=C(Nc1nnc(SCc2c(Cl)cccc2Cl)s1)c1cccc([N+](=O)[O-])c1,7.45%
16,Cc1ccc(C(=O)OC2=CC(=O)CC(C)(C)C2)cc1,-11.7%
17,Cc1c(Cl)c([N+](=O)[O-])nn1CCCC(=O)Nc1cc(Cl)ccc1Cl,63.1% (active)
18,COC(=O)CN(c1nc(C)c(Cl)c(OC)n1)S(=O)(=O)c1ccc(C)cc1,11.3%
19,CN(Cc1ccc(F)cc1Cl)S(=O)(=O)c1cccs1,11%
20,Cc1cccc(C)c1N1CCN(S(=O)(=O)N2CCOCC2)CC1,19.1%
21,CN(CC(=O)Nc1cccc(F)c1)C(=O)C1CC(=O)N(CCc2ccccc2)C1 (stereo unspecified),-5.48%
22,CCN(CC(=O)Nc1c(F)cccc1F)C(=O)c1ccc(-c2ccccc2)cc1,4.11%
23,CC(C)(C)c1ccc(CN2C(=O)c3ccccc3S2(=O)=O)cc1,5.21%
24,O=c1cc(CO)oc(C(Nc2cccc([N+](=O)[O-])c2)c2ccccn2)c1O (stereo unspecified),-12.1%

row,SMILES,inhibition
1,CNS(=O)(=O)c1cccc(C(=O)NC2CCCc3ccccc32)c1 (stereo unspecified),5.31%
2,CN(C(=O)c1cccc(NC(=O)Cc2ccc(NC(=O)C3CCN(C(=O)C4CCCCC4)CC3)cc2)c1)C1CCC1,-6.18%
3,CCN1CCN(C(C(=O)NC2CCCC2)c2cc3c(cc2[N+](=O)[O-])OCO3)CC1 (stereo unspecified),-0.97%
4,Cc1nc2sc3c(c2c(=O)n1NC(=O)CCl)CCCC3,-3.09%
5,COC(=O)[C@@H](NC(=O)NCc1cccc(OC)c1)C(C)C,-0.62%
6,Cc1nc2ccccc2c(C(=O)O)c1-c1ccccn1,-2.51%
7,O=[N+]([O-])/C=C/c1ccc2c(ccn2Cc2ccccc2)c1,5.14%
8,CC1=C/C(=N\OS(=O)(=O)c2ccccc2)C=CC1=O,-2.58%
9,Cc1cccc(C)c1OCC(=O)NC(Cc1c[nH]c2ccccc12)C(=O)O (stereo unspecified),2.14%
10,Cc1cccc(OC(=O)c2sc3ncn(C)c(=O)c3c2C)c1,-3.95%
11,Cc1ccccc1-n1c(C)cc(/C=C2\NC(=O)NC2=O)c1C,-2.07%
12,CCC1OC(c2ccc([N+](=O)[O-])cc2)=Nc2ccccc21 (stereo unspecified),-2.62%
13,CCCc1[nH]nc2c1C(c1ccc(Br)s1)C(C#N)=C(N)O2 (stereo unspecified),-2.42%
14,COC(=O)N/N=C/c1cn(CCCOc2ccc(C)cc2)c2ccccc12,40.3% (active)
15,COc1cccc(Cn2cc(/C=N/NC(=O)c3cc(O)cc(O)c3)c3ccccc32)c1,47.7% (active)
16,COc1ccc2c(c1)CCc1c(C(=O)N3CCc4ccccc4C3)noc1-2,55.6% (active)
17,O=C(CN(C(=O)c1csnn1)c1cccc(Cl)c1)NC1CCCC1,5.82%
18,O=C(c1noc2c1CCCC2)N1CCc2ccccc2C1,0.28%
19,N#Cc1c(-c2ccccc2)nc(SCc2cccc(C(F)(F)F)c2)[nH]c1=O,34.9%
20,O=C1C[C@@H]2c3c(cccc3CN1Cc1ccccc1)C[C@@H](O)[C@H]2O,0.85%
21,Cc1c(N=Nc2ccc(N(C)C)cc2)c(=O)n(-c2ccccc2)n1C,-2.28%
22,OC(CNCc1ccc(Cl)c(Cl)c1)c1ccccc1 (stereo unspecified),40%
23,O=C(c1ccc(OC2CCN(C(=O)c3cccnc3)CC2)cc1)N1CCCCCC1,19.9%
24,COCCCNC(=S)NC(=O)c1ccc([N+](=O)[O-])cc1,-7.22%

row,SMILES,inhibition
1,CC(C)CCNC(=O)Cn1c(=O)oc2cc(S(=O)(=O)N3CC(C)CC(C)C3)ccc21 (stereo unspecified),-3.27%
2,Cc1ccccc1N1CCN(C2CCCN(C(=O)c3ocnc3C)C2)CC1 (stereo unspecified),4.49%
3,O=S1(=O)CCC(NC(=S)SCc2ccccc2Br)C1 (stereo unspecified),-4.75%
4,O=C(N/N=C\c1ccc(Br)cc1)c1ccc(Cn2cccn2)o1,-3.61%
5,NC(=O)c1sc2nc3c(c(-c4ccccc4)c2c1N)CCC3,42.3% (active)
6,COc1ccc(NCCc2ccccn2)cc1,-5.58%
7,CCc1nn(-c2cc(Oc3cccc4ccccc34)nc(-c3ccccc3)n2)c(N)c1C#N,-7.41%
8,CC(C)(C)c1ccc(C(=O)NCc2ccco2)cc1,-10.7%
9,C[C@H](CO)N1C[C@H](C)[C@@H](CN(C)S(=O)(=O)c2ccc(F)cc2)Oc2c(NC(=O)Nc3ccccc3)cccc2C1=O,-16.4%
10,Cc1ccc(S(=O)(=O)N(CC(=O)Nc2cccc([N+](=O)[O-])c2)Cc2ccc(Cl)cc2)cc1,75.6% (active)
11,CC(C)c1nc(SCC(=O)Nc2cccc(C(=O)O)c2)c2c3c(sc2n1)CCCC3,68.4% (active)
12,Cc1cccc(C2c3[nH]c4ccccc4c3CCN2C(=O)c2cc(-c3cccn3C)n[nH]2)n1 (stereo unspecified),62.3% (active)
13,O=C(C1CCN(S(=O)(=O)Cc2ccccc2)CC1)N1CCCc2ccccc21,13.8%
14,Cc1ccc(CCC(=O)Nc2ncc(Cc3cc(Cl)ccc3Cl)s2)o1,0.02%
15,Cc1ccc(CNC(=O)c2cccnc2Cl)cc1,-10.1%
16,COc1cccc(-c2coc3cc4oc(=O)c(CC(=O)O)c(C)c4cc23)c1,2.29%
17,O=C1Nc2cc(Cl)c(Cl)cc2N(O)N1c1ccccc1Cl,0.16%
18,Cc1cnc(C(=O)N2CCCC(N3CCN(c4ccccc4F)CC3)C2)cn1 (stereo unspecified),8.65%
19,CN1C(C)(C)CC(NC(=O)CCC(=O)NC2CC(C)(C)N(C)C(C)(C)C2)CC1(C)C,-1.23%
20,Cc1ccc(Nc2ccc(C(N)=O)cc2[N+](=O)[O-])cc1,66.7% (active)
21,COc1ccc(CNC(=O)C2(CC3CC(c4ccccc4)=NO3)CCN(C(=O)c3cccc(O)c3)CC2)cc1 (stereo unspecified),-7.3%
22,C#CCOc1ccc(/C=C2/C(=O)NN(c3ccccc3)C2=O)cc1OC,3.6%
23,COc1ccccc1S(=O)(=O)c1c(C)cc(C)[nH]c1=O,-5.56%
24,CCc1ccc(N2CC(C(=O)Nc3ccc(S(=O)(=O)Nc4nccs4)cc3)CC2=O)cc1 (stereo unspecified),-16.4%

row,SMILES,inhibition
1,CC1CCN(C(=O)c2ccc(CSc3ccc(Cl)cc3)cc2)CC1,44% (active)
2,CSc1nc(-c2ccco2)nn1C(=O)c1ccccc1Cl,0.74%
3,O=S(=O)(Oc1ccccc1C(=S)N1CCOCC1)c1ccc(Cl)cc1,2.25%
4,O=C(c1ccc(CSc2ccccc2)cc1)N1CCCCCC1,15.3%
5,Nc1c(N(CCCO)C(=O)C2CCCC2)c(=O)[nH]c(=O)n1Cc1ccccc1,2.96%
6,CCCc1nc2c(c(=O)c3ccccc3n2C)c(=O)n1C1CCCCCC1,41.3% (active)
7,CN(C)Cc1ccc(F)cc1Sc1cc(Cl)ccc1Cl,43.6% (active)
8,Cc1ccc(C)c(-n2cc(CN3CCN(C(=O)c4ncn[nH]4)CC3)c(-c3ccccc3)n2)c1,2.98%
9,Cc1nc(SCC(=O)N2CC(=O)Nc3ccccc32)c2c(C)c(C)sc2n1,26.7%
10,Cc1c(Cl)c([N+](=O)[O-])nn1Cc1ccc(C(=O)N/N=C\c2cc(Cl)ccc2O)o1,64.3% (active)
11,CCCC1=Nc2cc(C(=O)NCc3ccco3)ccc2Sc2ccccc21,40.2% (active)
12,CC1CC(C)CN(C/C=C/c2ccccc2[N+](=O)[O-])C1 (stereo unspecified),11.3%
13,N#Cc1c(NC(=O)C2CC(Cl)=CCC2C(=O)O)sc2c1CCCCC2 (stereo unspecified),-4.77%
14,COc1cnc(-c2ccccn2)nc1Oc1ccc(C(C)(C)C)cc1,59.3% (active)
15,CCCCN(C(=O)CSCC(=O)Nc1ccc(OC)cc1)c1c(N)n(CCC)c(=O)[nH]c1=O,-1.8%
16,O=C(OCc1cc(Cl)ccc1OC(F)F)c1cccnc1,-2.74%
17,Cc1cc(C(=O)N/N=C/c2ccc(O)c([N+](=O)[O-])c2)c(C)n1-c1ccc(F)cc1,23.4%
18,COC(=O)c1c(NC(=O)C2CC(C)=C(C)CC2C(=O)O)sc2c1CCCCC2 (stereo unspecified),70.5% (active)
19,CCN(CC)S(=O)(=O)c1ccc2c3c(cccc13)C(=O)S2,-12.5%
20,COc1ccc(NC(=O)C2CCC(CNc3c(N4CCCCC4)c(=O)c3=O)CC2)c(OC)c1 (stereo unspecified),26.1%
21,CC(=O)NC(NC(=S)Nc1c(C)n(C)n(-c2ccccc2)c1=O)C(Cl)(Cl)Cl (stereo unspecified),-9.32%
22,O=C(CSc1nc(-c2ccccc2)cs1)Nc1cccc([N+](=O)[O-])c1,41.4% (active)
23,C[C@@H]1ON(C)[C@H]2C[C@H]3c4cc(N5CCN(C)CC5)ccc4CCN3C(=O)[C@@H]12,-6.52%
24,COc1ccc(OC)c2c(N)c(C#N)c(C(F)(F)C(F)(F)F)nc12,3.2%
